Screening results from PubChem BioAssay.
A selection: hits, their analogues and other compounds. The true share with any hit is near 17%.
DT40 TDP1 CPT: growth inhibition of DT40 Tdp1-/-;hTDP1 cells with camptothecin (screen for TDP1 inhibitors). chicken DT40 Tdp1-/-;hTDP1 cells + 20 nM CPT, ATP luminescence, 48 h. Potency, µM (titrated, usually from 46.2 µM), actives largely listed as inhibitors. 12% of 420,000 active. AID 686979; note: nearly all actives have a fitted effect of over 55% in size
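Chicken DT40 Tdp1-/- cells complemented with human TDP1, 400 cells/well, exposed to compounds plus 20 nM camptothecin for at least 48 h at 37 C; viability read as ATP content by CellTiter-Glo luminescence.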
TGFb SMAD3 inh: inhibitors of TGF-b signaling; HepG2 CAGA-GFP TGF-b/SMAD3 reporter, GFP fluorescence, 18 h; TGF-beta stimulated, 500 pg/mL final; Potency, µM (highest dose often 46.1 µM), actives largely listed as inhibitors; 1.2% of 410,000 active; note: nearly all actives have a fitted effect of over 65% in size
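Smad-responsive CAGA-GFP expression was quantified in HEPG2 cells exposed to compounds and 500 pg/mL final TGF-beta for 18 h at 37 degrees C; unstimulated wells defined full inhibition.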
ATXN2 expr inh: ATXN2 expression inhibition; Potency, µM (series often up to 57 µM), hits mostly inhibitors; AID 1745845; HEK-293 ATXN2-luciferase reporter, luminescence, 24 h; 0.72% of 360,000 active; note: nearly all actives have a fitted effect of over 55% in size
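qHTS (up to 57 uM final) was run with 24 h compound exposure of reporter cells at 37 °C. Each well was multiplexed: SteadyGlo luminescence measured ATXN2-luciferase expression after a fluorogenic Gly-Phe-AFC viability readout (25 uM final).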
HepG2 viability: kills HepG2 cells in TGF-b inhibitor counter-screen; AID 588856; Potency, µM (doses to about 46.1 µM), most hits filed as cytotoxic; HepG2 CAGA-GFP viability, ATP luminescence, 18 h; 0.76% of 410,000 active
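HepG2 CAGA-GFP cells (1000/well, DMEM with 1% FBS) received compound, then TGF-beta at 500 pg/mL final, and were incubated 18 hours at 37 degrees C. Viability was read by CellTiter-Glo luminescence. Media-only wells were set as complete cell-killing and DMSO as no toxicity.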
ATXN viability: viability counter-screen for ATXN expression inhibitors; S2 cells (HEK-293 line with an ATXN2-luciferase reporter) viability, CellTiter-Fluor protease fluorescence, 24 h; Potency, µM (top dose mostly 56.7 µM), hits mostly cytotoxic; 0.49% of 400,000 active; note: nearly all actives have a fitted effect of over 40% in size
DT40 TDP1 no CPT: qHTS for Inhibitors of human tyrosyl-DNA phosphodiesterase 1 (TDP1): qHTS in cells in absence of CPT; DT40 Tdp1-/- hTDP1 cells, no CPT, ATP luminescence, 48 h; Potency, µM (doses to about 46.2 µM), hits mostly inhibitors; 15% of 420,000 active; AID 686978, 2013; note: nearly all actives have a fitted effect of over 55% in size
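Cells were dispensed at 400 per well, compounds added by pin tool, plates incubated ≥48 hr at 37 °C, then CellTiter-Glo added for 30 min at room temperature before luminescence reading. Line: DT40 Tdp1-/- complemented with hTDP1; camptothecin omitted.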
Each line names hits and unclear results; the compound was inactive in the other large screens; ! = not active in a repeat. Calls come from the whole dose curve; as a rule, active = well fitted curve in the direction sought with a large enough effect; inconclusive = small, poorly fitted or top-dose-only effect, or another doubt; inactive = no such curve, though single readings can be large; an effect the other way counts as inactive or inconclusive.

CCOc1ccc2[nH]c(=O)c(CN(Cc3ccccc3OC)C(=O)c3ccccc3)cc2c1	DT40 TDP1 CPT 6.51µM, DT40 TDP1 no CPT 3.26µM
COc1ccc(CNC(=O)c2cc(-c3ccc(Cl)cc3)n[nH]2)cc1	none
Cc1cc(=O)oc2c(C)c(OC(=O)c3ccco3)ccc12	none
COC(=O)[C@@H](NC(=O)N1CCC(C)CC1)C(C)C	HepG2 viability 0.447µM
COc1ccc(-c2cc(C(F)F)n3ncc(C(=O)N4CCc5ccccc54)c3n2)cc1	DT40 TDP1 CPT 3.7µM, DT40 TDP1 no CPT 2.1µM (no result: ATXN2 expr inh)
O=C(NCc1ccc(F)cc1)c1cccc2c1C(=O)c1ccc(N3CCOCC3)cc1S2(=O)=O	DT40 TDP1 CPT 23.1µM, DT40 TDP1 no CPT inconclusive
CN(C)c1ncc2nc(-c3cccs3)c(=O)n(CCc3ccccc3)c2n1	none (no result: TGFb SMAD3 inh, ATXN2 expr inh, HepG2 viability, ATXN viability)
O=[N+]([O-])c1ccccc1Oc1ccc(S(=O)(=O)N2CCOCC2)cc1	DT40 TDP1 CPT inconclusive, DT40 TDP1 no CPT 21µM
C=CCn1c(SCC(=O)c2ccc(O)c(O)c2)nnc1-c1ccc(C)cc1	DT40 TDP1 CPT 16µM, TGFb SMAD3 inh inconclusive, ATXN viability inconclusive, DT40 TDP1 no CPT inconclusive
COc1ccc(/C=C/C(=O)N(Cc2cccs2)C2CCS(=O)(=O)C2)cc1 (stereo not given)	DT40 TDP1 CPT inconclusive
COc1ccc(CNC(=O)c2cc(-c3ccc(C)c(C)c3)n[nH]2)cc1	DT40 TDP1 CPT inconclusive, TGFb SMAD3 inh inconclusive, DT40 TDP1 no CPT 16µM
COc1ccc(CN(C)CC2CCCN(CCc3ccccc3C)C2)cc1O (stereo not given)	DT40 TDP1 no CPT inconclusive
Cc1ccc2nc(NC(=O)c3ccc(OCC4CCCO4)cc3)sc2c1 (stereo not given)	DT40 TDP1 CPT 13µM, DT40 TDP1 no CPT 15µM
Cc1ccc(S(=O)(=O)N2C[C@H]3C(=O)C[C@@H](c4cccc(Cl)c4)N(S(=O)(=O)c4ccc(C)cc4)[C@H]3C[C@H]2c2ccc(Cl)cc2)cc1	ATXN viability inconclusive
CC1(C(=O)Nc2cccc(NS(C)(=O)=O)c2)Cc2c(-c3cccc(C(N)=O)c3)ccnc2O1 (stereo not given)	none
Cc1ccc(OCC(=O)Oc2c(C)cccc2C)cc1	none
COc1ccc(C(=S)N2CCOCC2)cc1OC(=O)c1ccc([N+](=O)[O-])cc1[N+](=O)[O-]	DT40 TDP1 CPT inconclusive
COc1ccc(-n2cc(-c3ccccc3)c3c(NCCCN4CCOCC4)ncnc32)cc1	DT40 TDP1 CPT inconclusive, ATXN2 expr inh inconclusive, DT40 TDP1 no CPT inconclusive (no result: ATXN viability)
CCOC(=O)c1ccc(NC(=O)CCc2c(C)nc3cc(-c4ccc(OC)cc4OC)nn3c2C)cc1	DT40 TDP1 no CPT inconclusive
CCN(CC)CCNC(=O)c1[nH]c2ccccc2c1Sc1ccc(Cl)cc1	DT40 TDP1 CPT inconclusive, TGFb SMAD3 inh inconclusive, ATXN2 expr inh inconclusive, HepG2 viability 14µM, DT40 TDP1 no CPT inconclusive (no result: ATXN viability)
CCC(C(=O)Nc1ccc(C(C)C)cc1)n1nc(C)n2c(cc3cc(C)ccc32)c1=O (stereo not given)	DT40 TDP1 CPT 23µM, TGFb SMAD3 inh inconclusive, ATXN viability inconclusive, DT40 TDP1 no CPT inconclusive
Cc1onc(-c2ccccc2)c1CNC(=O)Nc1ccc(C(F)(F)F)cc1	DT40 TDP1 CPT inconclusive, DT40 TDP1 no CPT 16µM
COC(=O)CSC1=C(C#N)C(c2ccc(F)cc2)CC(=O)N1 (stereo not given)	DT40 TDP1 no CPT inconclusive
C(=Cc1cnnc2ccccc12)c1ccccc1	DT40 TDP1 CPT inconclusive, DT40 TDP1 no CPT inconclusive
Cc1ccc(NC(=O)CSc2nc3ccccc3c(=O)n2CCC(=O)NC2CCCCC2)cc1C	none
COc1cc(CN(C(=O)Nc2cccc(Cl)c2)c2ccccn2)cc(OC)c1OC	DT40 TDP1 CPT inconclusive, DT40 TDP1 no CPT inconclusive
CCCC[C@@H]1CCCO[C@@](C(=O)NCc2cc(C)n(C)n2)(C(F)(F)F)C1	DT40 TDP1 CPT inconclusive, TGFb SMAD3 inh inconclusive, DT40 TDP1 no CPT inconclusive
CC1(C)CC(=O)C2=C(C1)OC1=C(C(=O)CC(C)(C)C1)C2c1cccc([N+](=O)[O-])c1	DT40 TDP1 CPT inconclusive, DT40 TDP1 no CPT 16µM (no result: ATXN2 expr inh)
CS(=O)(=O)N1CCc2cc(C(=O)N3CCN(c4cccc(Cl)c4)CC3)ccc21	DT40 TDP1 CPT 16µM, TGFb SMAD3 inh inconclusive, DT40 TDP1 no CPT 18µM!
Cc1ccc(CSCCNS(C)(=O)=O)cc1	ATXN viability inconclusive
COC(=O)c1cnn(-c2nc3c(C)cccc3s2)c1C	none
CO[C@H]1C[C@@H]2CC[C@@H](C)[C@@](O)(O2)C(=O)C(=O)N2CCCC[C@H]2C(=O)OC([C@H](C)C[C@@H]2CC[C@@H](O)[C@H](OC)C2)CC(=O)[C@H](C)/C=C(\C)[C@@H](O)[C@@H](OC)C(=O)[C@H](C)C[C@H](C)/C=C/C=C/C=C/1C (stereo not given in full)	DT40 TDP1 CPT 0.01µM, DT40 TDP1 no CPT 0.0092µM (no result: TGFb SMAD3 inh, ATXN2 expr inh, HepG2 viability, ATXN viability)
COC(=O)c1cccc(CN2C(=O)C(C)Sc3cc(Cl)ccc32)c1 (stereo not given)	DT40 TDP1 CPT inconclusive, DT40 TDP1 no CPT inconclusive
CC(=O)c1sccc1NC(=O)c1ccccc1C(=O)O	none
COc1ccc(C)cc1-n1nnnc1SCc1nc(N)nc(N(C)C)n1	DT40 TDP1 CPT 4.6µM, TGFb SMAD3 inh 11µM, DT40 TDP1 no CPT 6.5µM
COc1ccc(C(=O)NCC(=O)OCC(=O)Nc2ncc(Cl)cc2Cl)cc1[N+](=O)[O-]	none (no result: ATXN2 expr inh)
CCCCCOc1ccc(C(C)(O)C(CN2CCOCC2)c2ccccc2)cc1 (stereo not given)	DT40 TDP1 CPT inconclusive, TGFb SMAD3 inh inconclusive, DT40 TDP1 no CPT 21µM (no result: ATXN2 expr inh)
COCCNC(=O)C1(C)CCCN(CCOc2ccc(Cl)cc2)C1 (stereo not given)	DT40 TDP1 CPT inconclusive, DT40 TDP1 no CPT 14.6µM
O=C(N/N=C/C=C\c1ccc([N+](=O)[O-])cc1)c1cccnc1	none
Cc1ccc2nc(C3CCCN(C(=S)Nc4cccc(C)c4C)C3)[nH]c2c1 (stereo not given)	DT40 TDP1 CPT inconclusive, TGFb SMAD3 inh inconclusive, ATXN2 expr inh inconclusive, ATXN viability inconclusive, DT40 TDP1 no CPT 18µM
CC(C)C[C@H](N)c1nnc(SCc2ccc(Cl)cc2Cl)o1	TGFb SMAD3 inh inconclusive (no result: DT40 TDP1 CPT, DT40 TDP1 no CPT)
CCCN1CCN(C(=O)C(C)n2nc(C)c3sc4ccccc4c3c2=O)CC1 (stereo not given)	DT40 TDP1 CPT inconclusive, DT40 TDP1 no CPT 18µM
CCn1c2ccccc2c2cc(NC(=O)N3CCCCC3)ccc21	DT40 TDP1 CPT 18µM, DT40 TDP1 no CPT 23µM (no result: ATXN2 expr inh)
CSc1cccc(NC(=O)CCCn2c(=O)c3cccn3c3cccnc32)c1	DT40 TDP1 CPT inconclusive, DT40 TDP1 no CPT 21µM (no result: ATXN2 expr inh)
